# Hits are enriched below; roughly 11% of the tested compounds scored in any of these assays.
# ALDH1A1 block = blocks purified human ALDH1A1 activity; P00352; Purified ALDH1A1, NADH fluorescence, propionaldehyde substrate; Potency, µM (top dose mostly 75.3 µM), actives largely listed as inhibitors; actives 7.3% (n = 220,000); AID 1030
# Target sequence (P00352 whole entry, looked up): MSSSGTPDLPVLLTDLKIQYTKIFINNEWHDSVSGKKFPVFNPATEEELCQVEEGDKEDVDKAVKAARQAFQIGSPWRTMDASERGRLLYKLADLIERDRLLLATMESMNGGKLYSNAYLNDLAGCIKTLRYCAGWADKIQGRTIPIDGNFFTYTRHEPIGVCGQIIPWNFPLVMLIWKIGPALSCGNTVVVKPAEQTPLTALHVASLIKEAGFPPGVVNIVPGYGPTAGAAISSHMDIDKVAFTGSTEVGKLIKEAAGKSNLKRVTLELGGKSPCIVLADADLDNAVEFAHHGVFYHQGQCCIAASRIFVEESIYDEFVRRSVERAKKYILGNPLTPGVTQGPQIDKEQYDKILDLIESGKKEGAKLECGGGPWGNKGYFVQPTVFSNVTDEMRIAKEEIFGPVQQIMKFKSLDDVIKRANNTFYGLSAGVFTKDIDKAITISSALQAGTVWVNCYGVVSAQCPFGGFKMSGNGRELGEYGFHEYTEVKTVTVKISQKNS
# PNC assembly inh = blocks assembly of the perinucleolar compartment; PC3M PTB-GFP, PNC prevalence imaging, 16 h; active compounds read low; activity change (PNC), negative = inhibition, % at 10 µM; actives 3.1% (n = 140,000);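 active means readout at or below -70, meaning at least 70% loss of cells showing the perinucleolar compartment, a nuclear body marking cancer cells; inconclusive means readout between -30 and a set limit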
#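 Compounds are pinned in duplicate onto adhered PC3M cells stably expressing GFP-tagged PTB and incubated 16 h at 37 C. Cells are then fixed, nuclei stained with Hoechst, and PNC-positive cells counted.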
# HPGD block = inhibitors of human 15-hydroxyprostaglandin dehydrogenase (HPGD) | purified HPGD, NADH fluorescence kinetic, PGE2 substrate | Potency, µM, hits mostly inhibitors | AID 894 | P15428 | actives 4.3% (n = 150,000)
#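 20 nM HPGD preincubated 15 min at room temperature with compound in 50 mM Tris-HCl pH 8, 0.01% Tween 20. Started with 1 mM NAD+ and 30 uM prostaglandin E2; NADH fluorescence (360/450 nm) read 5 times over 30-s intervals, last minus first.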
# Hits are given with their value; n = inactive; u = inconclusive; x = no result given; [ ] = another dose, or the depositor's remark. Unless noted, the call rests on the fitted dose curve; in most records, active means well fitted inhibition curve with a large enough effect (not every such curve was filed as active); inconclusive means small, poorly fitted or top-dose-only effect, or another doubt; inactive means no such curve, though single readings can be large or run the other way.
SMILES,ALDH1A1 block,PNC assembly inh,HPGD block
Cc1ccc(Oc2ncccc2C(=O)NC2CCSC2=O)cc1 (configuration not stated),n,x,x
CN(C)C(=O)CN1CCN(C(=O)CCl)CC1,2.8µM,x,x
CCn1cc(C(=O)NCc2ccco2)c2cc(OC)c(OC)cc2c1=O,n,u,u
CC(C#N)Sc1nc2ccccc2c(=O)n1-c1ccccc1 (configuration not stated),4.5µM,n,n
Cc1cccc(NC(=S)NNC(=O)Cc2ccccc2)c1,39.8µM,n,n
Cc1ccc(S(=O)(=O)Nc2ccc(S(=O)(=O)NC(C)(C)C)cc2)cc1,u,n,n
COC(=O)c1ccc(-c2noc(CN(C)CCC3CCCCO3)n2)cc1 (configuration not stated),8.91µM,x,x
CCCNC(=O)CN1C(=O)NC(Cc2c[nH]c3ccccc23)C1=O (configuration not stated),n,x,x
Cc1ccc(-c2nnc(SCC(=O)N3CCCC3)o2)cc1C,u,n,n
Cn1c(C(=O)N2CCN(C3CCCCC3)CC2)cc2c(=O)n(C)c3ccccc3c21,n,n,n
COc1ccc(-c2[nH]ncc2-c2nc(C)cs2)c(O)c1,n,x,x
Cn1c(SCc2cnc(-c3ccccc3)s2)nnc1C1COc2ccccc2O1 (configuration not stated),13µM,n,25µM
O=C(NC(=S)Nc1ccccc1N1CCCCC1)c1cccs1,u,n,n
COCCNC(=O)c1c(N)sc2c1CCCC2,u,n,u
O=C1/C(=C/c2ccco2)CCc2ccccc21,28.2µM,n,n
CC1(C)Cn2c(nnc2-c2ccccc2)S1,n,n,16µM
O=c1c(O)c(-c2ccc(O)c(O)c2)oc2ccccc12,n,x,n
CCOC(=O)N1CCN(c2c(F)cc3[nH]c(=S)[nH]c3c2Br)CC1,n,n,u
COc1cccc2sc(N(C)c3ccccc3)nc12,n,n,u
N#C/C(=C\c1ccc(N2CCOCC2)o1)C(=O)Nc1ccc(O)cc1,20µM,x,x
CC1CCN(C(=O)COC(=O)c2ccc3c(c2)OCO3)CC1,n,x,x
COCC(C)n1c(SCc2ccc(OC)c(F)c2)nc2ccccc2c1=O (configuration not stated),n,x,x
O=C(O)C1CCN(c2ccc(Cl)nn2)CC1,n,x,x
Cn1c(=O)c2c(nc(N3CCCCCC3)n2Cc2cccc3ccccc23)n(C)c1=O,0.89µM,n,n
CNc1nc(-c2ccc3c(c2)CCN3C(=O)c2ccccc2C)cs1,13µM,x,x
SMILES,ALDH1A1 block,PNC assembly inh,HPGD block
CCC(CC)NC(=O)CON=C1c2ccccc2-c2ccccc21,n,-81.2,7.94µM
O=S(=O)(c1cccc(C(F)(F)F)c1)N1CCN(C(=S)NCc2ccco2)CC1,n,-108.7,n
CCN(CC)C(=O)COc1ccc(Br)cc1Cl,n,n,n
CCNc1nc(NCC)nc(Oc2ccc(OCC)nn2)n1,n,u,n
COC(=O)CSc1ncnc2c1sc1nc3c(cc12)COC(C)(C)C3,1.4µM,x,x
CCOC(=O)c1c(/N=C/c2ccc(O)cc2O)sc2c1CCC2,u,u,n
COC(=O)c1cc(-c2ccccc2)sc1NC(=O)CN1C(=O)c2ccccc2C1=O,25µM,n,u
COc1cc(CNC(=O)c2ccc(Cn3nc(C)c(Cl)c3C)o2)cc(OC)c1,n,n,n
C=C(C(=O)c1ccccc1)C(C)CC(=O)c1ccccc1 (configuration not stated),u,n,28.2µM
NCCCNCCCCNCCCNC(=O)CCc1ccc(O)cc1,n[13.5 µM],x,n
COc1ccc(/C=N/N(Cc2ccccc2)c2ccccc2)cc1O,n,x,x
CCOc1ccc(NC(=O)N2CCC(NC(=O)C(Cc3ccc(OC)c(OC)c3)NC(C)=O)CC2)cc1 (configuration not stated),0.056µM,n,n
COc1ccccc1N(C)S(=O)(=O)c1ccc(C(=O)OCC(=O)N(C(C)C)C(C)C)cc1,n,x,x
COc1ccc(C(=O)NNC(=O)CCn2nnc(-c3ccc(Cl)cc3)n2)cc1OC,n,x,x
CCC(=O)N1CCN(c2ccc(Cl)cc2NC(=O)Cc2ccccc2)CC1,5µM,n,n
Cc1[nH][nH]c(=O)c1/C=N/N1CCOCC1,n,x,x
CC(C)CC(NC(=O)CCl)c1ccccc1 (configuration not stated),u,u,n
Cc1ccc(NC(=O)Cn2cccc2)cc1Cl,11.2µM,n,15.8µM
COc1ccc(OCC2Cc3c(-c4ccccc4)nc4c(c3CO2)CN(CCOc2ccccc2)CC4)cc1 (configuration not stated),n[13.5 µM],x,x
COC(=O)CSc1ccccc1C(=O)OC,n,n,n
Cc1cccc(C(=O)NC(=S)Nc2ccc(Cc3ccncc3)cc2)c1,20µM,n,u
O=C(CC(Nc1ccccc1)c1ccc(F)cc1)c1ccccc1 (configuration not stated),n,n,n
CCOCCCNC(=O)C(c1ccc(C)cc1)N(Cc1cccs1)C(=O)c1ccccc1O (configuration not stated),16µM,x,x
O=C(CNC(=O)c1ccncc1)N/N=C/c1ccc(O)cc1O,n,x,x
Cn1[nH]c(C(F)(F)F)c(C=Nc2ccc(Cl)cc2)c1=O,n,x,x
SMILES,ALDH1A1 block,PNC assembly inh,HPGD block
CCN(CC)c1ccc(NC(=O)CSc2nnc3nc(C)cc(C)n23)cc1,u,n,16µM
Cc1ccc2c(CSc3nnnn3C)cc(=O)oc2c1,n,x,x
C=CCNC(=O)COc1ccc(N(C)S(=O)(=O)c2ccc(NC(C)=O)cc2)cc1,n,x,x
Cn1nnnc1SCCNS(=O)(=O)c1ccccc1,n,u,n
COC(=O)c1nn(-c2ccc(Oc3ccccc3)cc2)c(=O)cc1O,n,x,x
COc1ccc(C)cc1Nc1cc(C)nc2nc(C)nn12,n,n,1.41µM
Cn1c(N2CCCCC2)nc2c1c(=O)n(Cc1cccc(Br)c1)c(=O)n2C,n,u,n
COc1ccc(-n2c3c(cc(C#N)c2=O)C(=O)CCC3)cc1,n,x,x
COc1cccc(C=Nc2cccc3c(=O)[nH][nH]c(=O)c23)c1O,n,x,x
CCOc1ccc(CNc2ccc(CNc3ncn[nH]3)cc2)cc1,n,x,x
Cc1ccc2cc(C#N)c(SCc3nnc(-c4ccccc4[N+](=O)[O-])o3)nc2c1,n,n,u
COc1ccc(C(=O)N2CCN(C(=O)c3ccco3)CC2)cc1,u,n,n
Nc1ccccc1C(=O)NCc1ccc(Cl)cc1,u,n,u
Cc1c(Cl)cccc1N(Cc1ccc(C(=O)O)cc1)S(=O)(=O)c1ccccc1,n,x,x
O=C(NCc1cccnc1)c1ccc(NC(=O)c2ccco2)cc1,n,n,n
Cc1ccc(C2C(C#N)=C(N)SC(N)=C2C#N)cc1,22µM,n,n
COc1ccc2c(c1)sc(=N)n2CC(=O)Nc1cc(C)cc(C)c1,n,x,x
CS(=O)(=O)N1CCC2(CC1)CN(C(=O)Nc1ccccc1)C2,n,x,n

# High-throughput results from PubChem.
